How the values were obtained:
Experiment in all cases: PBM binding z-score (relative to random genomic background probes); higher = stronger binding; sequences stand for … in GC…GCGATTGACAGCGTAGAATGAAGG
[1] = tested on: RARb homodimer (NR concentration 270 nM)
How it was run: (§1)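 Custom Agilent 4×180K protein-binding microarrays carried double-stranded probes. Their 34-nt variable regions held direct-repeat seeds, single-nucleotide variants, half-site ablations and random human genomic background sequences. Arrays were incubated 1 h with ligand-free nuclear receptor dimers in PBS pH 7.4, 2% milk, 0.02% Triton X-100, 1 mM DTT, 0.2 mg/mL BSA and 0.4 mg/ml salmon testes DNA. Antibodies against each partner (one per run) detected binding, and scanned fluorescence was regression-normalized. Binding z-scores use random background probes as reference.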

[2] = tested on: RARg:RXRa (NR concentration 270 nM, RXRa partner concentration 90 nM)
How it was run: as §1

[3] = tested on: RARg homodimer (NR concentration 270 nM)
How it was run: as §1

[4] = tested on: RXRa DBDmut IVT, anti-RXR (DBD mutation: RXRa K156A/R161A, NR concentration 90 nM)
How it was run: as §1

[5] = tested on: RXRa homodimer (NR concentration 180 nM)
How it was run: as §1

[6] = tested on: THRa:RXRa (NR concentration 90 nM, RXRa partner concentration 90 nM)
How it was run: as §1

[7] = tested on: THRa homodimer (NR concentration 90 nM)
How it was run: as §1

[8] = tested on: VDR homodimer (NR concentration 270 nM)
How it was run: as §1

Sequence	PBM binding z-score [1]	PBM binding z-score [2]	PBM binding z-score [3]	PBM binding z-score [4]	PBM binding z-score [5]	PBM binding z-score [6]	PBM binding z-score [7]	PBM binding z-score [8]
TCATATAGGTAAATTCTAGGTGAAAGTCCGATCT	0.708	0.737	0.439	1.81	0.907	2.11	1.11	0.726
TTACCAAGGCGAAGGTCGTTGATCCCTCTGTAGA	0.804	0.317	0.0659	0.0625	1.13	1	0.0881	0.564
GCTCGGAGGACTAGGTCAGAGCTTTGTCCGTAGA	1.4	0.32	0.804	-0.871	-0.228	0.731	-0.465	-0.906
TCTTGTAGATTAATAGAGGTTAAGAAAGTGCGCT	1.51	0.95	0.856	1.23	1.66	1.81	-0.0934	0.699
GCAACTGGGGCAAAGCAGGTTACCATAAGGTTGG	1.27	0.563	0.56	-0.0375	0.648	2.78	0.101	-0.248
CCTGCTAGGTCAATGATCAGCTAAAGCAGCTCGC	2.32	3.18	4.16	1.82	1.83	1.99	-0.185	-0.421
GGAACGATGGCAAGTTGATAGCAGAGTTTGATGG	-0.624	-0.353	-0.158	-0.0368	-0.123	-0.797	-0.814	0.0604
CAAACTAGCTCACCGGAAGGTCAAAGTCCGCATG	3.98	3.23	2.5	0.916	3.25	2.67	1.55	2.17
TCTCGGAGGACTCGAAGGTCAGAGCTTTCCAGAG	2.73	1.7	1.24	0.262	1.41	1.65	-0.0603	-0.0798
GCGACTGGGGCAAAGAAGGTTACCATAAGGTTGG	1.92	1.19	1.02	-0.00563	0.942	2.77	0.225	0.247
CCTATTAGTTGACCTTAAGGGCAACCGAAGCTCG	4.16	4.56	3.45	1.41	4.9	4.36	5.34	2.12
CAAACTAGGTCAAGAGGACAAAGTCCGCTTCCCG	3.78	4.36	5.19	1.45	2.74	3	1.29	0.916
TCTGTTAGTTGATTAGGGCAACCGAAACAGCGGA	0.861	0.9	0.978	0.605	0.318	0.839	0.442	0.324
CCTACTCGGCCAAAGGTCATTGATTCCAATGCTC	4.75	6.07	5.2	1.7	6.26	3.41	1.46	2.63
ACTATTAGTTGACTTAGGGCAATCGATACGACGC	0.586	0.781	0.924	0.592	0.921	1.31	0.18	0.448
CCTTACGGGTCACTCCAGGTTATACCATCGGAGT	2.89	4.32	4.44	1.3	4.29	4.98	0.681	1.45
TCTTGTAGATCAACAGGAGGTCAAGAAAGATCGA	3.47	4.04	2.84	0.518	3.64	3.02	0.86	0.803
CCTACTGGGCCACGAAGGGTCATTGATTCAGTGA	3.41	2.96	2.73	-0.323	2.86	3	-0.121	1.53
TAGCCTAGGTCATGCGGGCGAGTATAGTGTCGGC	2.94	3.64	3.75	0.518	2.68	2.89	1.22	0.494

Sequence	PBM binding z-score [1]	PBM binding z-score [2]	PBM binding z-score [3]	PBM binding z-score [4]	PBM binding z-score [5]	PBM binding z-score [6]	PBM binding z-score [7]	PBM binding z-score [8]
CGAACGAGTGCATGAGTTGATAGCAAATGCCGAT	-0.322	0.343	0.307	3.2	0.414	-0.0112	-0.726	2.6
GCTATTAGTTGAAAGGGCACCCGAATGATTCTCG	1.78	1.18	1.03	1.06	1.43	0.64	0.229	0.843
ATATGTAGGTTAAGGGTCATTCATGTTGGTTCGC	4.2	4.74	3.5	2.3	6.14	3.43	1.52	4.27
GCTCGGAGGACAAGGTCGGAGCTTTGTCCGTAGA	0.998	0.842	1.11	-0.395	0.103	1.37	0.277	-0.608
CCAGACAGGTGAGAAGGTAACTCAACCTCGATTA	0.715	0.716	0.698	0.0591	0.59	0.724	0.31	-0.0105
CATAGTTGGTCAGGAGGTCACACACCGGATATGA	4.18	5.09	4.47	0.639	4.6	3.46	2.32	3.09
TCATATAGGTAAACAAGTGAAAGTCCGTAAGTTA	0.321	0.396	0.548	1.76	1.12	0.265	0.0631	0.508
CCTCAAAGTTCAAGGTAACGTAACAGAAAGCAGC	4.13	5.48	6.39	4.29	4.44	3.32	1.79	3.65
CAAACTAGGTCAGGAGGTCAAAGTCCGCTTCCCG	5.3	6.99	5.98	2.11	5.81	3.97	2.52	3.61
GCTAGTTGGTCAATAAAAGGTCACACACCGGTCG	5.51	6.07	5.18	0.854	5.51	3.66	1.83	2.11
GATACAGGGTCAGCTAGAGGCCAGACTATGGAAA	3.59	6.62	4.83	0.964	4.23	3.1	0.411	0.781
CGTCCAAGGTCATAGGAGGTTAGTGAAGACAGAT	4.27	5.73	5.72	3.76	5.53	4.76	3.13	2.99
GCGACTTGGGCAAAGCAGGTTACCATAAGGTTGG	-0.0673	-0.0478	-0.407	-0.506	0.218	1.39	-0.348	-0.774
CATCCAAGGTCATAGGAGGTCAGTGAAGACAGAT	5.07	7.02	7.22	3.91	7.03	5.14	3.35	5.28
CCTATTAATTGACCATAAGGGCAACCGAAGCTCG	1.91	0.926	1.1	0.931	0.841	1.63	1.81	1.85
GATACAGGGTCAAGCCCAGAGTACGCGTATTGAT	3.52	5.73	5.47	2.9	6.59	3.45	0.87	2.39
CAAACTGGGTCAAAGGTCAAAGTCGAGCCAACCA	5.2	8.56	7.31	2.55	10.1	4.51	1.31	3.12
CCTACTGGGCCATTCAGAGTTCATTGATCATATG	2.64	2.54	1.23	2.26	1.28	1.12	0.0171	5.74
TCTATTAGTTGAAGGGGAACCGACGAGTCCGTTT	0.0488	0.44	0.17	2.05	0.673	0.226	0.565	1.61

Sequence	PBM binding z-score [1]	PBM binding z-score [2]	PBM binding z-score [3]	PBM binding z-score [4]	PBM binding z-score [5]	PBM binding z-score [6]	PBM binding z-score [7]	PBM binding z-score [8]
AGTCAAAGTTCATCTAGGTTACGTAAGATATGCT	4.3	5.85	6.39	4.52	5.4	3.45	0.553	6.02
TAGCCTAGGTCATTCAGGGTCCAGTATAGAAAGC	3.02	4.74	4.16	2	3.11	4.2	0.899	2.74
CCTACTGGGCCAAAAAGGTCATTCATGCCGATAA	4.58	5.14	5.18	0.771	6.01	3.24	0.431	3.01
CCTATTAGTTGTCCATAAGGGCAACCGAAGCTCG	1.81	1.01	0.8	0.67	0.161	1.8	1.64	1.07
ATCGAAAGGTCGAGGTGAGCATAGAGAAAGGGAA	2.98	4.34	4.61	0.687	4.63	2.98	0.737	0.234
CGTCGAAGGTCATAGGAGGTCAGTGAAGACAGAT	5.29	6.92	7.53	3	6.64	5.27	1.39	3.45
CAAACTAGGTCAAGATCAAAGTCGGTTTGTGCCA	2.77	3.45	4.74	1.66	2.69	2.75	0.747	0.787
ATCTCTAGGTAAAAGTGCAGTGAATCCCGAGGAT	0.183	0.363	0.23	-0.0923	0.454	0.235	-0.373	0.138
CGTCCAAGGTCTAAGGTCAGTGAAGAGATGACGG	3.66	3.47	4.02	1.14	3.1	3.65	3.24	1.1
TCATATAGGTAAAAGGCGAAAGTCGGTGTGGTAA	-0.139	0.0161	-0.195	1.51	0.665	-0.0856	-0.0858	0.0813
CATACAGGGTCAGCTAGGCCAGATTAGGGACGGC	3.37	4.39	4.22	1.47	4.12	3.18	1.09	0.951
CCTACTGGGCCACGAAAGGTCACTGATTCAGTGA	4.67	4.7	4.98	-0.0819	4.93	3.84	1.03	0.962
ACTTACAGGTCAACGAGGTTATAGCACGCGTATA	4.19	5.93	5.75	2.76	5.89	4.02	1.8	4.27
GCTTGTAGACCAAGGTTAAGAAAGACTAAGCTAA	0.241	0.214	0.239	-0.149	0.485	0.969	-0.368	-0.0799
CCTGCTAGGTCATGGTCTGCTAATCTACAGTATG	2.97	3.73	4.43	2.02	2.66	3.17	1.35	0.439
CAAACTAGGTCAAGGTCAAAGCCGGTTTGTGCCA	5.03	6.1	6.74	2.67	5.67	4.39	3.5	3.55
TAGCCTAGGTCATTGGGACAGTATAGTACGCATC	2.92	3.97	4.51	1.52	3.13	2.95	1.14	1.44
ATCTCTGGGTAAAGATAGTTCAGTGAATGCAAAT	1.1	0.61	0.989	-0.0472	0.123	0.544	-0.18	0.45
GCGACTGGGGCATCAGCAGCTTACCATAACTTAA	-0.217	-0.328	-0.193	0.178	-0.47	-0.225	-0.422	-0.429

Reference: the supplement of paper PMC6555819
